From PubChem
An excerpt weighted towards active compounds, which were near 4.6% of everything screened.
TRHR PAM: allosteric enhancers of human TRH receptor; enhancement, % at 2 µM; 360,000 tested, 0.66% active; TRHR cells, fluo-8 calcium fluorescence, EC20 TRH enhancement; AID 493056; in the data active = enhancement above about 30%; note: 0% is about no effect
Target sequence (P34981 whole entry, looked up): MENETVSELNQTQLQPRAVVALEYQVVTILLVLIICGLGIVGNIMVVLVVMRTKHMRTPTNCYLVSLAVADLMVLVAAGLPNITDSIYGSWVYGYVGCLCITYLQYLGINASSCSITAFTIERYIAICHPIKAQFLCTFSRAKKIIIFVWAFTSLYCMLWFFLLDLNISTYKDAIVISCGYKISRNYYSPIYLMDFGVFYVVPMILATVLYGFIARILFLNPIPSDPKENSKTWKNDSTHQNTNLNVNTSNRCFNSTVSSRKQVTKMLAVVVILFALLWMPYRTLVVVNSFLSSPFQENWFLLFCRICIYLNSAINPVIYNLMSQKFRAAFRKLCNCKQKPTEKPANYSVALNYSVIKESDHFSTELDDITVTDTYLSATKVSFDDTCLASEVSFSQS
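Enhancer read-out: after compound pinning and an initial kinetic agonist-mode read, an EC20 of TRH (10 nM final) was injected and fluo-8 calcium signal (Ex 480/Em 530) followed at 1 s/cycle for 100 cycles in TRHR-expressing cells.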
TRHR ag: TRH receptor (human) agonism | activation, % at 2 µM | P34981 | TRHR cells, calcium flux fluo-8, FDSS agonist mode | AID 493084 | 360,000 tested, 0.18% active; note: 0% is about no effect
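TRHR-expressing cells, plated overnight in medium with 10% serum, were loaded with fluo-8 calcium dye at room temperature. After a 10 s baseline, library compound was pin-added and calcium release was recorded kinetically (ex 480/em 530) as agonist response.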
D1 antag: human D1 dopamine receptor antagonism; 360,000 tested, 3.2% active; activity change, negative = inhibition, % at 10 µM; HEK293 TREx D1 cells, calcium flux, dopamine EC80; hits give low values; in the data active = activity change below about -30%; note: % is set by controls: 0 for no effect and ±100 for the full control effect
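Tetracycline-induced HEK293 T-REx cells with force-coupled D1 receptor were loaded with a no-wash calcium dye. Compound was added after a 10 s baseline and read kinetically for 180 s; EC80 dopamine was then added and calcium flux followed another 180 s.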
D1 potentiator: potentiators of human D1 dopamine receptor; 360,000 tested, 0.036% active; potentiation, % at 10 µM; HEK293 TREx D1 cells, calcium flux, dopamine EC20 potentiation; P21728; in the data active = potentiation above about 30%; note: 0% is about no effect
D1 ag: agonists of human D1 dopamine receptor. activation, % at 2 µM. AID 504660. P21728. HEK293 T-REx D1 cells, calcium flux, agonist mode. 360,000 tested, 1% active; note: 0% is about no effect
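Tetracycline-induced HEK293 TREx D1 cells, force-coupled to calcium signalling, were dye-loaded with a no-wash calcium kit. Compound was pin-added after a 10 s baseline. Fluorescence was read kinetically at 1 cycle/s for 180 s, with calcium rises flagged as agonism.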
* marks the source's active call; other numbers are inactive results; nt = no result shown. Cut-off read from the data, not from the text of the source, unless noted: active = activation above about 30%; inactive = the rest.

SMILES | TRHR PAM | TRHR ag | D1 antag | D1 potentiator | D1 ag
N#Cc1c(NC(=O)C2CCCO2)sc2c1CCCCCC2 (stereo unspecified) | 0.0 | 1.2 | -31.8* | 3.2 | 6.5
CCN1C(=NCc2ccccc2)N[C@@H](c2ccccc2)[C@H](C(=O)OC)[C@H]1C | -4.2 | 0.4 | -4.2 | 1.6 | 0.9
O=C1c2cccc3c([N+](=O)[O-])ccc(c23)C(=O)N1Cc1cccnc1 | -9.2 | 8.8 | -40.4* | 1.6 | 13.4
CCC(=O)c1ccc(N2CCCCC2)c(F)c1 | -1.1 | -0.3 | -54.7* | -4.5 | -0.8
COc1ccc(Cl)cc1NC(=O)C(C)n1nnc2sc3c(c2c1=O)CCCC3 (stereo unspecified) | -3.2 | 0.1 | 4.9 | 3.6 | -0.2
COc1ccc(-c2nnc(SCC(=O)Nc3cc(F)ccc3C)o2)cc1 | 13.4 | -1.1 | -38.7* | nt | 12.4
O=C1c2cccc3c(O)ccc(c23)C(=O)N1Cc1ccco1 | 33.2* | 234.9* | 6.2 | 0.5 | 271.5*
COc1ccc(CN2CCN(C(=O)c3ccc(CNS(=O)(=O)c4ccc(C)cc4)cc3)CC2)c(OC)c1OC | -3.5 | -0.5 | -30.2* | -8.4 | 7.1
CCOC(=O)c1ccc(NC(=O)Nc2ccc(F)cc2)cc1 | 1.5 | 2.3 | -28.9 | -5.5 | 20.6
O=C(NCCCN1CCCCCC1)c1ccc2c(c1)sc1nc(-c3ccccc3)cn12 | 13.9 | 0.3 | -12.5 | 3.9 | 1.7
O=C(NCCC1=CCCCC1)c1ccc2c(c1)N(Cc1ccccc1F)C(=O)c1ccccc1S2=O (stereo unspecified) | -3.8 | 0.6 | -10.4 | -4.4 | 6.7
CCCCCc1ccc(OCCOCCn2c[n+](C)c3ccccc32)c(CCCCC)c1 | 11.8 | -1.1 | 15.5 | -9.7 | 128.6*
CCOC(=O)N1CCN(Cc2nc3cc(NC(=O)c4ccc(F)cc4)ccc3n2C(C)C)CC1 | -3.1 | -1.3 | 2.6 | -1.1 | -1.3
O=C(CCC(=O)N1CCOc2ccc(Cl)cc21)NCCCN1CCN(c2ccccc2F)CC1 | -1.3 | 0.1 | -42.0* | -22.3 | 8.7
CC(=O)c1cccc(NC(=S)NC(=O)c2ccccc2Cl)c1 | 5.4 | -0.4 | -30.7* | -2.9 | 6.3
CCc1nc(SCC(=O)Nc2ccnc3ccccc23)n[nH]1 | -1.8 | 0.1 | -45.6* | -2.9 | 12.4
CCOC(=O)c1cc(-c2ccccc2)n(CC(=O)O)c1C | 5.2 | -1.1 | -9.4 | 0.7 | 1.5
O=C(CN1C(=O)c2ccc([N+](=O)[O-])cc2C1=O)NC1CCS(=O)(=O)C1 (stereo unspecified) | 1.6 | 0.2 | -2.3 | -0.2 | 1.0
COc1cccc(CNc2nnnn2C)c1OC | -1.5 | 0.3 | 19.1 | -4.1 | -2.2
COC(=O)c1c(-c2ccc(Cl)cc2)noc1N1CCN(c2ccccc2OC)CC1 | 0.6 | 0.6 | -31.5* | -0.5 | 0.7
CCOC(=O)CC1C(=O)NCCN1c1nc2ccc(C)cn2c(=O)c1/C=C1\SC(=S)N(CC(C)C)C1=O (stereo unspecified) | -5.2 | 62.6* | -29.1 | -1.9 | 320.3*
CC(CNC(=O)c1cnn(-c2ccc(F)cc2)c1-n1cccc1)c1ccccc1 (stereo unspecified) | -7.1 | 0.4 | -13.6 | -0.7 | 8.9
Cn1cnc(S(=O)(=O)N2CCC(C(=O)Nc3ccc(Cl)c(C(F)(F)F)c3)CC2)c1 | -4.6 | 0.3 | -0.6 | 0.1 | -1.0
CNC(=O)C1CC(=O)N(Cc2ccc3c(c2)OCO3)C(=Nc2ccc(OC)cc2)S1 (stereo unspecified) | 17.1 | -1.0 | -30.1* | -5.8 | 10.4
NS(=O)(=O)c1ccc(NC(=O)c2ccc(-c3ccccc3)cc2)cc1 | -3.1 | 0.5 | 10.0 | 12.2 | 5.5
SMILES | TRHR PAM | TRHR ag | D1 antag | D1 potentiator | D1 ag
COc1ccc(CCNCC(O)COc2ccc(Cl)cc2)cc1OC (stereo unspecified) | 3.8 | 5.1 | 10.8 | -7.2 | 17.3
Cc1cccc2c1-c1sc(C(=O)N3CCN(c4ccccc4)CC3)cc1CO2 | 18.0 | 0.3 | -32.5* | -3.8 | 4.5
COc1cc2c(=O)n(CC3CCCO3)c(=O)n(CC(=O)Nc3cccc(Cl)c3)c2cc1OC (stereo unspecified) | -10.3 | -1.3 | -43.8* | -3.4 | 0.3
O=C(NC1CCCCCC1)C1CCN(C(=O)N2CCOc3ccccc32)CC1 | 2.8 | -0.3 | -7.1 | -2.0 | -0.7
CC(C)Oc1ccc(C(CCN)C2CCCCC2)cc1 (stereo unspecified) | 1.9 | 18.2 | 39.7 | 12.0 | 102.3*
O=C(CCNC(=O)c1ccco1)Nc1ccccc1OC(F)F | -6.7 | 0.6 | 3.4 | nt | 3.3
O=C1c2cccnc2Nc2ccccc2N1CCCF | -2.3 | -0.3 | -32.8* | -3.4 | -0.3
CCN(CC)S(=O)(=O)c1ccc(S(=O)(=O)N2CCCC2)cc1 | 38.4* | -0.4 | -2.4 | 7.2 | 2.9
O=S(=O)(c1ccccc1)N1CCN(S(=O)(=O)N2CCCCC2)CC1 | 0.4 | 0.7 | 9.6 | -1.5 | 1.7
COc1ccccc1CN1CCCC(C(=O)N2CCCCC2)C1 (stereo unspecified) | 38.7* | 0.7 | -16.4 | 0.4 | 3.3
COc1ccc(NC(=O)c2cc3nc(-c4ccc(Cl)c(Cl)c4)cc(C(F)(F)F)n3n2)c(OC)c1 | 7.1 | -0.4 | -66.1* | 0.1 | -1.5
CCOc1ccc2nc(NC(=O)CS(=O)(=O)c3ccc(Cl)cc3)sc2c1 | -1.1 | 0.4 | nt | -0.9 | -2.7
O=C(COc1ccc(F)cc1)OCc1cc(=O)n2nc(C3CCCCC3)sc2n1 | -6.4 | -0.5 | -17.4 | -2.9 | 2.9
Cc1c(C(=O)Nc2ccc(S(=O)(=O)N(C)C3CCN(C)CC3)cc2)oc2c(Cl)cccc12 | -2.8 | 0.2 | -59.7* | -1.9 | 58.8*
COc1ccc(-c2cc3nc(C)c(CCC(=O)Nc4cccc(C(F)(F)F)c4)c(C)n3n2)c(OC)c1 | 32.0* | -0.1 | -20.4 | -1.6 | -0.5
Cc1ccccc1C(=O)NCc1ccc2c(c1)CCN2C(=O)c1ccc(F)cc1 | -0.6 | -0.5 | -22.0 | -3.0 | 8.7
CCN(CC)S(=O)(=O)c1ccc2c(c1)c(=O)c(C(=O)NCc1ccccc1Cl)cn2C | 7.0 | -1.2 | -6.6 | -1.3 | -0.1
CCOc1cc(CNCCCN2CCOCC2)cc(Br)c1OCc1ccccc1Cl | 11.3 | 2.1 | -12.3 | -0.1 | 66.7*
Cc1cc(C(=O)O)ccc1-c1ccc(/C=C2\SC(=O)N(CC(=O)Nc3ccc4c(c3)OCO4)C2=O)o1 | -5.4 | 13.7 | -14.8 | -3.0 | 43.1*
